# Experimental data reported in paper PMC8384837, “Expanding the binding specificity for RNA recognition by a PUF domain”.
# Key:
# Assay in all cases: yeast three-hybrid, YBZ-1, SC-Leu-His + 0.5 mM 3-AT, 4 days
# Conditions in all cases: tags: N-Gal4 AD-HA kept; label: inside an RPR1-promoter hybrid RNA with tandem MS2 sites; ssRNA
# PUM1 PUF domain R8-LFN = PUM1 PUF domain R8-LFN (Homo sapiens, UniProt Q14671 828-1176, N1122L;Y1123F;Q1126N)
# Summary of the method: (§1)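 Pumilio-1 PUF domain libraries, randomized at the three base-contacting residues of each repeat, were co-expressed with matching RNA elements from a centromeric plasmid in strain YBZ-1, which carries a LexA–MS2 coat fusion and a HIS3 reporter. Transformants grew for four days on SC-Leu (input) or on SC-Leu-His + 0.5 mM 3-AT (selection), and the repeat regions were PCR-amplified and Illumina-sequenced. The interaction score is the log change in variant frequency from input to selection. That logarithm is base 2, with a pseudocount of 1 where a variant was absent.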
# PUM1 PUF domain R3-YFV = PUM1 PUF domain R3-YFV (Homo sapiens, UniProt Q14671 828-1176, C935Y;R936F;Q939V)
# PUM1 PUF domain R3-YFV, sequence (Q14671 828-1176 C935Y/R936F/Q939V): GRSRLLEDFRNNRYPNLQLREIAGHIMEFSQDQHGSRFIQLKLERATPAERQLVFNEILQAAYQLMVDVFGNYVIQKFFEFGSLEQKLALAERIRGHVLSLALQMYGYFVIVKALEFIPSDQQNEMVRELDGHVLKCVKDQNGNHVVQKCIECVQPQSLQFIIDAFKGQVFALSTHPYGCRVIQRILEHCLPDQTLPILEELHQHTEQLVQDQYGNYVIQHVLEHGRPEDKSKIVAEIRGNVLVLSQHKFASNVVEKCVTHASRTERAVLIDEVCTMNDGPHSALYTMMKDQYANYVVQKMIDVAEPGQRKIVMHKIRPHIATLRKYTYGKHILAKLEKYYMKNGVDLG
# Summary of the method: as §1
# PUM1 PUF domain R4-RVF = PUM1 PUF domain R4-RVF (Homo sapiens, UniProt Q14671 828-1176, N971R;H972V;Q975F)
# PUM1 PUF domain R4-RVF, sequence (Q14671 828-1176 N971R/H972V/Q975F): as the sequence (Q14671 828-1176 C935Y/R936F/Q939V) above, with Y108C, F109R, V112Q, N144R, H145V, Q148F counted along it
# Summary of the method: as §1
# PUM1 PUF domain R5-PRV = PUM1 PUF domain R5-PRV (Homo sapiens, UniProt Q14671 828-1176, C1007P;Q1011V)
# PUM1 PUF domain R5-PRV, sequence (Q14671 828-1176 C1007P/Q1011V): as the sequence (Q14671 828-1176 C935Y/R936F/Q939V) above, with Y108C, F109R, V112Q, C180P, Q184V counted along it
# Summary of the method: as §1
# PUM1 PUF domain R3-LFN = PUM1 PUF domain R3-LFN (Homo sapiens, UniProt Q14671 828-1176, C935L;R936F;Q939N)
# PUM1 PUF domain R3-LFN, sequence (Q14671 828-1176 C935L/R936F/Q939N): as the sequence (Q14671 828-1176 C935Y/R936F/Q939V) above, with Y108L, V112N counted along it
# Summary of the method: as §1
# PUM1 PUF domain R3-RTA = PUM1 PUF domain R3-RTA (Homo sapiens, UniProt Q14671 828-1176, C935R;R936T;Q939A)
# PUM1 PUF domain R3-RTA, sequence (Q14671 828-1176 C935R/R936T/Q939A): as the sequence (Q14671 828-1176 C935Y/R936F/Q939V) above, with Y108R, F109T, V112A counted along it
# Summary of the method: as §1
# PUM1 PUF domain R8-LFN, sequence (Q14671 828-1176 N1122L/Y1123F/Q1126N): as the sequence (Q14671 828-1176 C935Y/R936F/Q939V) above, with Y108C, F109R, V112Q, N295L, Y296F, Q299N counted along it
sequence,measurement,setting,value
GGCUAGAACUAGUGGAUCCCCCGGCGCCCGGCGGCUCGAGCCCGGGUAAGUGUAAAUAGUCUGCAUGCCGCCGGGCGCCAUGCCUGCAGGUCGACUCUAGAAAACAUG,binding signal,PUM1 PUF domain R8-LFN,0.52 log2 enrichment (interaction score)
same,binding signal,PUM1 PUF domain R3-YFV,1.56 log2 enrichment (interaction score)
same,binding signal,PUM1 PUF domain R4-RVF,2.93 log2 enrichment (interaction score)
same,binding signal,PUM1 PUF domain R5-PRV,3.15 log2 enrichment (interaction score)
GGCUAGAACUAGUGGAUCCCCCGGCGCCCGGCGGCUCGAGCCCGGGUAAGCGUAAAUAGUCUGCAUGCCGCCGGGCGCCAUGCCUGCAGGUCGACUCUAGAAAACAUG,binding signal,PUM1 PUF domain R8-LFN,2.16 log2 enrichment (interaction score)
GGCUAGAACUAGUGGAUCCCCCGGCGCCCGGCGGCUCGAGCCCGGGUAAGUGUAAGUAGUCUGCAUGCCGCCGGGCGCCAUGCCUGCAGGUCGACUCUAGAAAACAUG,binding signal,PUM1 PUF domain R3-YFV,4.24 log2 enrichment (interaction score)
same,binding signal,PUM1 PUF domain R3-LFN,5.99 log2 enrichment (interaction score)
GGCUAGAACUAGUGGAUCCCCCGGCGCCCGGCGGCUCGAGCCCGGGUAAGUGUAAUUAGUCUGCAUGCCGCCGGGCGCCAUGCCUGCAGGUCGACUCUAGAAAACAUG,binding signal,PUM1 PUF domain R3-RTA,3.27 log2 enrichment (interaction score)
same,binding signal,PUM1 PUF domain R3-YFV,0.45 log2 enrichment (interaction score)
